# Assay results taken from the supplement of paper PMC9135407.
# Values joined by “and” are separate entries in the source; they are usually repeats but may differ in a detail not shown here. Equal entries are not always repeated. Structures can show the parent of a compound that is named as a salt. Hit rate of the full screen: of about 5,800 compounds, about 620 (11%) showed activity. What follows is part of a selection rich in actives, with near analogues and random picks from the rest. Unmarked numbers belong to inactive results.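 Rule for the calls: active = score above a cut-off or among the top three wells of a plate; in these data no inactive exceeds 0.85.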
# Tested on: primary human hepatic stellate cells (donor 1)
# Experiment: scaled lipid accumulation score (0 = DMSO-like, 1 = nortriptyline-like); higher = stronger HSC inactivation (lipid re-accumulation), active = hit call of the paper
# Settings: 48 h
# [1] = library stock concentration: 1 mM
# [2] = library stock concentration: 10 mM
# [3] = library stock concentration: 3.33 mM
structure (smiles),measurement,setting,value
CNCC(O)c1ccc(O)c(OC)c1 (stereo not drawn) [Metanephrine hydrochloride DL],scaled lipid accumulation score,,0.001
"CCCCCC1OC1C/C=C\CCCCCCCC(=O)O (stereo not given) [Leukotoxin B (12,13-EODE)]",scaled lipid accumulation score,library stock concentration: 100 uM,≤ -0.021
CCCCCC[C@H]1C(=O)O[C@H](C)[C@H](NC(=O)c2cccc(NC=O)c2O)C(=O)O[C@@H](C)[C@@H]1OC(=O)CC(C)C [Antimycin A],scaled lipid accumulation score,,0.274
"CCCCC/C=C\C/C=C\C/C=C\C/C=C\CCCC(=O)N(C)C [Arachidonoyl-N,N-dimethyl amide]",scaled lipid accumulation score,[1],0.01
CC(N)C(O)c1ccccc1 (stereo not given) [Phenylpropanolamine],scaled lipid accumulation score,library stock concentration: 13.2 mM,≤ 0
CC(N)C(O)c1ccccc1 (stereo not given) [Phenylpropanolamine hydrochloride],scaled lipid accumulation score,,≤ 0
same,scaled lipid accumulation score,library stock concentration: 10.7 mM,≤ -0.001
C=C[C@H]1CN2CC[C@H]1C[C@H]2[C@H](OC(=O)OCC)c1ccnc2ccc(OC)cc12 [Quinine ethyl carbonate],scaled lipid accumulation score,library stock concentration: 5 mM,≤ -0.001
same,scaled lipid accumulation score,[2],0.318
CN1C[C@H](C(=O)N[C@]2(C)O[C@@]3(O)[C@@H]4CCCN4C(=O)[C@H](Cc4ccccc4)N3C2=O)C[C@@H]2c3cccc4[nH]cc(c34)C[C@H]21 [Dihydroergotamine mesylate],scaled lipid accumulation score,library stock concentration: 2.9 mM,≤ 0
same,scaled lipid accumulation score,[2],0.16 and 0.216
CN1C[C@H](C(=O)N[C@]2(C)O[C@@]3(O)[C@@H]4CCCN4C(=O)[C@H](Cc4ccccc4)N3C2=O)C[C@@H]2c3cccc4[nH]cc(c34)C[C@H]21.CS(=O)(=O)O [Dihydroergotamine methanesulfonate],scaled lipid accumulation score,[2],1.06 (active)
CN1C[C@H](C(=O)N[C@]2(C)O[C@@]3(O)[C@@H]4CCCN4C(=O)[C@H](Cc4ccccc4)N3C2=O)C[C@@H]2c3cccc4[nH]cc(c34)C[C@H]21 [Dihydroergotamine tartrate],scaled lipid accumulation score,,0.119
CC(C)[C@@]1(NC(=O)[C@@H]2C[C@@H]3c4cccc5[nH]cc(c45)C[C@H]3N(C)C2)O[C@@]2(O)[C@@H]3CCCN3C(=O)[C@H](Cc3ccccc3)N2C1=O [Dihydroergocristine mesylate],scaled lipid accumulation score,,0.232
same,scaled lipid accumulation score,[2],0.54
FC(F)(F)c1cccc(C2=CCN(CCc3ccc4ccccc4c3)CC2)c1 [Xaliproden hydrochloride],scaled lipid accumulation score,[2],0.229
CC(N)Cc1cnc[nH]1 (stereo not given),scaled lipid accumulation score,[2],0.028
CN1CC[C@]23CCCC[C@H]2[C@H]1Cc1ccc(O)cc13,scaled lipid accumulation score,library stock concentration: 9.9 mM,≤ 0
CC(=O)O[C@H]1C[C@@H]2CC[C@@H]3[C@H](CCC4(C)[C@H]3C[C@H]([N+]3(C)CCCCC3)[C@@H]4OC(C)=O)C2(C)C[C@@H]1[N+]1(C)CCCCC1 (stereo not given in full) [Pancuronium Br],scaled lipid accumulation score,library stock concentration: 3.5 mM,≤ -0.006
Cc1[nH]nc2ccc(-c3cncc(OC[C@@H](N)Cc4c[nH]c5ccccc45)c3)cc12,scaled lipid accumulation score,library stock concentration: 80 uM,0.308
same,scaled lipid accumulation score,library stock concentration: 2 mM,0.593
same,scaled lipid accumulation score,[2],0.427
Cc1n[nH]c2ccc(-c3cncc(OC[C@@H](N)Cc4c[nH]c5ccccc45)c3)cc12,scaled lipid accumulation score,library stock concentration: 400 uM,1 (active)
CNC(Cc1c[nH]c2ccccc12)C(=O)O (stereo not given) [Abrine (l)],scaled lipid accumulation score,[2],≤ 0
C[N+]1(C)C2CCC1CC(OC(=O)c1c[nH]c3ccccc13)C2 (stereo not given) [3-Tropanylindole-3-carboxylate methiodide],scaled lipid accumulation score,[2],≤ 0
Cn1cc(C(=O)C(=O)N[C@H]2CN3CCC2CC3)c2ccccc21,scaled lipid accumulation score,[2],0.403
O=C(N[C@H]1CN2CCC1CC2)c1ccc(Cl)cc1,scaled lipid accumulation score,[2],≤ -0.001 and 0.156
c1ccc2c(c1)Sc1ccccc1N2CC1CN2CCC1CC2 (stereo not given),scaled lipid accumulation score,[2],1.03 (active)
COc1cc2c(cc1OC)[C@@]13CCN4CC5=CCO[C@H]6CC(=O)N2[C@H]1[C@H]6[C@H]5C[C@H]43 [Brucine],scaled lipid accumulation score,library stock concentration: 5.1 mM,≤ 0
same,scaled lipid accumulation score,[2],≤ 0
O=c1c2ccccc2[se]n1-c1ccccc1 [Ebselen] [listing 1 of 3 here],scaled lipid accumulation score,,0.867 (active)
O=c1c2ccccc2[se]n1-c1ccccc1 [Ebselen] [listing 2 of 3 here],scaled lipid accumulation score,[1],≤ 0
O=c1c2ccccc2[se]n1-c1ccccc1,scaled lipid accumulation score,[2],1.07 (active)
O=c1c2ccccc2[se]n1-c1ccccc1 [Ebselen] [listing 3 of 3 here],scaled lipid accumulation score,library stock concentration: 18.2 mM,0.952 (active)
CNC1=Nc2ccc(Cl)cc2C(c2ccccc2)=[N+]([O-])C1,scaled lipid accumulation score,[2],0.036
CCCCC/C=C\C/C=C\C/C=C\C/C=C\CCCCOC(CO)CO [2-Arachidonyl Glycerol ether],scaled lipid accumulation score,[1],≤ 0
COc1ccc2cc(C(C#N)OC(=O)OCC3OC3c3ccccc3)ccc2c1 (stereo not given) [Epoxy Fluor 7],scaled lipid accumulation score,[1],0.009
Cc1cc2c(C(C)C)c(O)c(O)c(C=O)c2c(O)c1-c1c(C)cc2c(C(C)C)c(O)c(O)c(C=O)c2c1O [Gossypol],scaled lipid accumulation score,,≤ 0
same,scaled lipid accumulation score,[3],0.016
same,scaled lipid accumulation score,[2],0.824 and 0.57
Cc1cc2c(C(C)C)c(O)c(O)c(C=O)c2c(O)c1-c1c(C)cc2c(C(C)C)c(O)c(O)c(C=O)c2c1O [listing 1 of 2 here],scaled lipid accumulation score,[2],0.999 (active)
Cc1cc2c(C(C)C)c(O)c(O)c(C=O)c2c(O)c1-c1c(C)cc2c(C(C)C)c(O)c(O)c(C=O)c2c1O [listing 2 of 2 here],scaled lipid accumulation score,[3],≤ 0
same,scaled lipid accumulation score,[2],0.142
CC(N)Cc1ccc(O)cc1 (stereo not given) [Hydroxyamphetamine hydrobromide],scaled lipid accumulation score,[2],≤ 0
CC(C)=CCC[C@]1(C)C=Cc2c(O)c3c(c(CC=C(C)C)c2O1)O[C@]12C(=C[C@@H]4C[C@H]1C(C)(C)O[C@@]2(C/C=C(/C)C(=O)O)C4=O)C3=O [Gambogic acid],scaled lipid accumulation score,[2],0.672
CCCCCCC(C)(C)c1cc(OC)c2c(c1)OC(C)(C)[C@@H]1CC=C(C)C[C@@H]21,scaled lipid accumulation score,[1],≤ 0
O=C1CSC(c2ccccc2Cl)c2cc(Cl)ccc2N1 (stereo not given),scaled lipid accumulation score,[2],≤ -0.006
same,scaled lipid accumulation score,library stock concentration: 15.4 mM,0.158
CC[C@@]1([C@@H]2O[C@@H]([C@H]3O[C@@](O)(CO)[C@H](C)C[C@@H]3C)C[C@@H]2C)CC[C@H]([C@]2(C)CC[C@]3(C[C@H](O)[C@@H](C)[C@@H]([C@@H](C)[C@@H](OC)[C@H](C)C(=O)O)O3)O2)O1 [Monensin sodium salt],scaled lipid accumulation score,,0.541
CC[C@@]1([C@H]2O[C@H]([C@H]3O[C@@](O)(CO)[C@H](C)C[C@@H]3C)C[C@H]2C)CC[C@H]([C@@]2(C)CC[C@]3(C[C@H](O)[C@@H](C)[C@@H]([C@H](C)[C@H](OC)[C@@H](C)C(=O)O)O3)O2)O1 [Monensin sodium],scaled lipid accumulation score,library stock concentration: 7.2 mM,0.508
